# High-throughput results (PubChem BioAssay)
# NPR1 antag = Natriuretic polypeptide receptor (hNpr1) antagonism - Primary qHTS. 76,000 tested, 1.6% active. HEK293 hNpr1 GloSensor cGMP, ANP-stimulated luminescence. Potency, µM (highest dose often 46.3 µM), inactives show top-dose activity change, negative = inhibition, usual class: inhibitors; calls by dose curve; note: nearly all actives have a fitted effect of over 60% in size
#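 HEK293 cells stably expressing human Npr1 and cGMP GloSensor pGS-40F, loaded 2 h with 2% GloSensor reagent, given compound 30 min at room temperature. Luminescence read before and 20 min after 0.1 nM hNppA.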
# SNCA expr inh = Primary qHTS assay for inhibitors of alpha-synuclein gene (SNCA) expression; AID 1671194, 2021; 140,000 tested, 0.17% active; HEK-293 SNCA-luciferase knock-in, luminescence, 24 h; Potency, µM (doses to about 57.2 µM), inactives show at the top dose activity change, negative = inhibition, usual class: inhibitors;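 note: plate controls were DMSO cells for no effect and cell-free wells for full effect; nearly all actives have a fitted effect of over 45% in size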
# HEK293 viab = GF-AFC viability counterscreen for inhibitors of alpha-synuclein gene (SNCA) expression | Potency, µM (highest dose often 57.1 µM), without a hit: top-dose activity change, negative = cytotoxicity, usual class: cytotoxic | 150,000 tested, 0.12% active | HEK-293-SNCA-luc viability, GF-AFC fluorescence, 24 h;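 note: 0% = DMSO-treated cells and -100% = medium-only wells without cells; nearly all actives have a fitted effect of over 30% in size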
#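 HEK-293-SNCA-luc cells (1500/well) plated 24 h, then exposed 24 h to a dilution series; GF-AFC added 30 min at 37C, fluorescence 405/540 nm; normalised to medium-only and DMSO wells, Hill fit.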
# HEK293 tox = Cytotoxic Profiling in HEK 293 Cell Line of Diverse Libraries Using Quantitative High-Throughput Screening. 94,000 tested, 6.6% active. HEK 293 viability, ATP luminescence (CellTiter-Glo), 48-72 h. Potency, µM (series often up to 115 µM), for the others: at the highest dose activity change, negative = cytotoxicity, actives largely listed as inhibitors; note: nearly all actives have a fitted effect of over 60% in size
#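 Cells seeded first (HEK 293, 250 cells/well), then compound added by pintool. Incubation ran 48 or 72 hr at 37 degree Celsius. CellTiter-Glo was added and luminescence imaged after 10 min at room temperature.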
# FLuc inh = Firefly luciferase inhibition profiling of diverse chemical library using quantitative high-throughput screening | Luciferin 4-monooxygenase (Photinus pyralis), P08659 | purified P. pyralis luciferase, luminescence, biochemical | Potency, µM (top dose mostly 115 µM), most hits filed as inhibitors | 76,000 tested, 2.5% active; note: nearly all actives have a fitted effect of over 65% in size
# Target sequence (P08659 whole entry, looked up): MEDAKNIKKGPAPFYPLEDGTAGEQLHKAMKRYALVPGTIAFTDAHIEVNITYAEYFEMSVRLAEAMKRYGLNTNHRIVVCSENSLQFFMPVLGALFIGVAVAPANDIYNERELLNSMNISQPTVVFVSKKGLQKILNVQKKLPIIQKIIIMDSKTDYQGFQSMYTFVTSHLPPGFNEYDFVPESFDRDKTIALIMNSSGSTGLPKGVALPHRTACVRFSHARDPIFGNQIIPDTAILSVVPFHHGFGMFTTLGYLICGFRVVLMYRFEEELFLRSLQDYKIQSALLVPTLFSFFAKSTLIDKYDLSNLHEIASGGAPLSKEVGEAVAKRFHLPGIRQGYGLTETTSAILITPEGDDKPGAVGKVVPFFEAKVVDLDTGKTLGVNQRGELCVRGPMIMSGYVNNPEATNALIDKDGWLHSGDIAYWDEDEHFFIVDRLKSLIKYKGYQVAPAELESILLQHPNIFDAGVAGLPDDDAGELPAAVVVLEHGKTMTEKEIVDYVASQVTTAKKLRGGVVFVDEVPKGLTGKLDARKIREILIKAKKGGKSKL
#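 Luminescence read by CCD imaging after purified firefly luciferase (10nM final) was added to substrate buffer holding 10uM D-luciferin and 10uM ATP, pH 7.5, pre-dosed with compound.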
# NIH3T3 tox = Cytotoxic Profiling in NIH 3T3 Cell Line of Diverse Libraries Using Quantitative High-Throughput Screening. 94,000 tested, 4.3% active. AID 1345082, 2018. NIH 3T3 viability, CellTiter-Glo ATP luminescence, 48-72 h. Potency, µM (titrated, usually from 96.7 µM), for inactives: at the top dose activity change, negative = cytotoxicity, hits mostly inhibitors; note: nearly all actives have a fitted effect of over 55% in size
#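 First NIH 3T3 cells are plated at 400 cells/well; next compound is pinned in; then plates incubate 48 or 72 hr at 37 °C; finally CellTiter-Glo is added and luminescence read after 10 min.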
# Active calls of the source: *; i = inactive; ? = inconclusive; . = not tested or not shown; [ ] = remark or other dose. A selection: hits, their analogues and other compounds. The true share with any hit is near 7.4%. Unless noted, calls come from the whole dose curve; as a rule, active = well fitted curve in the direction sought with a large enough effect; inconclusive = small, poorly fitted or top-dose-only effect, or another doubt; inactive = no such curve, though single readings can be large; an effect the other way counts as inactive or inconclusive. Unless noted, % is set by controls: 0 for no effect and ±100 for the full control effect; potency is the fitted concentration of half-maximal effect.
SMILES,NPR1 antag,SNCA expr inh,HEK293 viab,HEK293 tox,FLuc inh,NIH3T3 tox
COc1ncccc1-c1cc(-c2ccncc2)c2cncn2c1,2%[70.6 µM],1%[87.6 µM],11%[87.6 µM],?,i,28µM*
COCCCNC(=O)C1(C)CN(Cc2ccccc2)Cc2ccc(NCC(C)C)nc21 (stereo unspecified),5%[70.6 µM],?,-19%[87.6 µM],89µM*,i,?
O=C1CC2(CCN(C(=O)C3CCCN(C(=O)Nc4ccc(Cl)cc4)C3)CC2)Oc2ccccc2N1 (stereo unspecified),.,-18%,?,22µM*,.,?
CCOCCNC(=O)c1cc(-c2ccc(Cl)cc2Cl)nc2c1cnn2C,.,2%,-4%,?,.,?
Cc1ccc(C(=O)N2CCCC(C(=O)N3CCC(N4CCCC4=O)CC3)C2)cc1 (stereo unspecified),.,-11%,6%,-14%,.,-17%
CC(C)C(=O)N1CCc2ccc(OCc3nc(C(=O)N4CCCC4)co3)cc2C1c1cccc(F)c1 (stereo unspecified),-3%,12%,-5%,?,i,?
COc1ccc([C@H]2C[C@@H](O)[C@@H](O)[C@@H]2NCc2cnn(C)c2)cc1,-3%[70.6 µM],14%[87.6 µM],?,-12%[172 µM],i,-7%[138 µM]
Cc1ccc(-c2ncc(NC(=O)c3cccs3)cn2)cc1,-2%,73%,6%,0%,?,i
Cc1nc(CN(C)Cc2nc(-c3cccc(Cl)c3)oc2C)no1,-8%,39%,14%,-30%,i,?
CN(C)C[C@@H]1CN(Cc2ccccn2)C[C@H]1NC(=O)c1cccc(Cl)c1,7%,15%,-5%,?,i,?
Cc1ncccc1-c1nc2cc(C(=O)N3CCCCC3)ccc2o1,.,57%,8%,?,.,?
CC(=O)N1CCC(N2CC[C@H](c3nc4ncccc4[nH]3)C2)CC1,-1%[70.6 µM],20%[87.6 µM],9%[87.6 µM],-2%[172 µM],i,3%[174 µM]
COc1cccc(-c2noc3c2CN(C(=O)c2ccc(C)cc2OC)CC3)c1,?,5%,-10%,?,i,?
CC#CCn1cc2c3c(cccc31)[C@H](CC(C)C)N[C@H](C(=O)NCCN(C)C)C2,-11%[70.6 µM],-10%[87.6 µM],-12%[87.6 µM],28µM*,i,40µM*
COc1cccc(C(=O)N2CCC(C(=O)N3CCC(c4nc5ccncc5[nH]4)C3)CC2)c1 (stereo unspecified),.,20%,9%,-16%,.,2%
CC1(c2ccccc2)N(Cc2ncccn2)C(=O)OC12CCN(C(=O)c1ccc(Oc3ccccc3)cc1)CC2 (stereo unspecified),-5%,?,-15%,40µM*,i,40µM*
Cc1noc2c(NCCN3CCOCC3)cc(-c3cccc(C(F)(F)F)c3)nc12,0%[70.6 µM],-3%[87.6 µM],6%[87.6 µM],?,i,?
O=C(NCc1ccccn1)c1ccc2nnc(C3CCCC3)n2c1,.,1%[87.6 µM],0%[87.6 µM],2%[172 µM],.,-10%[138 µM]
O=C(c1cccc2[nH]ccc12)N1CCC(n2cc(-c3nc(-c4ccccc4)no3)nn2)C1 (stereo unspecified),11µM*,6%,-27%,?,?,?
COC(=O)N1CCC[C@@H]1C(=O)N1CCCC(c2nc3ccncc3[nH]2)C1 (stereo partly specified),.,-1%,-1%,i,.,i
Cc1ccccc1Nc1cnc2ccc(-c3cccc(CO)c3)nn12,-3%[70.6 µM],7%[87.6 µM],-27%[87.6 µM],79µM*,i,?
O=C(Nc1ccccc1)N1CCN(c2nccc(Nc3ccccc3Cl)n2)CC1,.,8%,-20%,50µM*,.,?
O=C(Nc1ccccc1F)C1CCCN(Cc2cccc(-c3ccc(F)cc3F)c2)C1 (stereo unspecified),.,-17%,0%,?,.,?
NC(=O)c1cccc(-c2ccc3c(n2)CN(Cc2nc4ccccc4s2)C(=O)CO3)c1,-21%[70.6 µM],-2%[87.6 µM],-16%[87.6 µM],79µM*,i,?
COc1ccc(-c2cc(C(=O)NCC(C)C)c3c(C4CCNC4)nn(C)c3n2)cc1 (stereo unspecified),.,-24%,-8%,?,.,20µM*
SMILES,NPR1 antag,SNCA expr inh,HEK293 viab,HEK293 tox,FLuc inh,NIH3T3 tox
CC(C)(Oc1nn(Cc2cccc(Cl)c2)c2ccccc12)C(=O)NCc1ccncc1,?,?,?,?,i,32µM*
CN(C)C[C@@H]1CN(Cc2ccncc2)C[C@H]1NC(=O)c1ccc(Cl)cc1,-10%,7%,?,40µM*,i,?
O=[S+]1([O-])NCC2(CCN(Cc3ccc(OC(F)(F)F)cc3)C2)Nc2ccccc21 (stereo unspecified),9%,-16%,-1%,79µM*,i,?
O=C(Nc1cccc(Cl)c1)C1=NO[C@@H]2CN(c3ccccn3)C[C@H]12,-8%[70.6 µM],6%[87.6 µM],9%[87.6 µM],100µM*,i,?
O=C(C1CCCN([S+](=O)([O-])c2cccs2)C1)N1CCC(c2nc3ccncc3[nH]2)C1 (stereo unspecified),.,-17%,-5%,i,.,-8%
CC1=C[C@@H](CNC(=O)COCC(=O)O)[C@H](C(C)C)C[C@H]1Cc1nc2ccc(C)cc2[nH]1,-2%[70.6 µM],40%[87.6 µM],-2%[87.6 µM],-20%[172 µM],i,2%[174 µM]
O=C1c2cnc(-c3ccncc3)nc2OCCN1c1ccccc1,-5%[70.6 µM],27%[87.6 µM],-4%[87.6 µM],?,?,-23%[138 µM]
CC(=O)Nc1cccc(C(=O)NC2CCCN(c3cc(-c4ccc(Cl)cc4)[nH]n3)C2)c1 (stereo unspecified),5%,13%,-22%,45µM*,32µM*,?
O=C(NC1CCN(c2cc(-c3ccc(Cl)cc3)[nH]n2)C1)c1ccccc1 (stereo unspecified),-8%,-21%,4%,?,i,?
CCn1c(=N)n(CCOc2ccc(Br)cc2)c2ccccc21,.,25µM*,?,.,.,.
COC(=O)CNC(=O)c1ccc(-c2ccc(OC)nn2)cc1Cl,.,.,.,1%[172 µM],.,-13%[138 µM]
COC(=O)NC1CCCN(c2ccc3nnc(C4CC4)n3n2)C1 (stereo unspecified),.,.,.,2%[172 µM],.,-9%[138 µM]
CC1=C[C@@H](CC#N)[C@H](C(C)C)C[C@H]1CC(=O)NCc1ccc(F)cc1,1%[70.6 µM],0%[87.6 µM],-15%[87.6 µM],89µM*,i,?
O=C(c1ccccc1)N1CCC(C(=O)N2CCC(N3Cc4ccccc4C3=O)CC2)CC1,.,-2%,12%,?,.,-28%
COc1cc(N2CCN(C(C)=O)CC2)ccc1Nc1ncc(Cl)c(Nc2ccc(N3CCN(C(C)=O)CC3)cc2OC)n1,.,.,-19%,.,.,.
CC(=O)N(C1CC1)C1CCOC2(CCN(C(=O)CCCc3ccccc3)CC2)C1 (stereo unspecified),2%,26%,-1%,?,28µM*,-21%
